Experimental data reported in PubChem BioAssay AID720648 (The Scripps Research Institute Molecular Screening Center, 2013).
Among all 370,000 compounds or so, about 3,100 (0.84%) were called active.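 Rule for the calls: active = inhibition above the mean of compounds lying between control limits plus 3 SD, set per campaign (cut at about 8.5% in these data); inactive = the rest.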 The entries come from a sample that favours actives as a whole.

What follows are compounds tested against Disintegrin and metalloproteinase domain-containing protein 17 (Homo sapiens) (UniProt P78536) (assay: ADAM17 inhibitors, primary screen, biochemical, QFRET (AID 720648;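 note: 0% = DMSO-only wells as the low control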)). Conditions: recombinant ADAM17, EDANS/DABCYL FRET peptide cleavage; at 6.95 µM; stronger effect = higher value.
Sequence of Disintegrin and metalloproteinase domain-containing protein 17 (Homo sapiens) (P78536 215-824 limits assumed): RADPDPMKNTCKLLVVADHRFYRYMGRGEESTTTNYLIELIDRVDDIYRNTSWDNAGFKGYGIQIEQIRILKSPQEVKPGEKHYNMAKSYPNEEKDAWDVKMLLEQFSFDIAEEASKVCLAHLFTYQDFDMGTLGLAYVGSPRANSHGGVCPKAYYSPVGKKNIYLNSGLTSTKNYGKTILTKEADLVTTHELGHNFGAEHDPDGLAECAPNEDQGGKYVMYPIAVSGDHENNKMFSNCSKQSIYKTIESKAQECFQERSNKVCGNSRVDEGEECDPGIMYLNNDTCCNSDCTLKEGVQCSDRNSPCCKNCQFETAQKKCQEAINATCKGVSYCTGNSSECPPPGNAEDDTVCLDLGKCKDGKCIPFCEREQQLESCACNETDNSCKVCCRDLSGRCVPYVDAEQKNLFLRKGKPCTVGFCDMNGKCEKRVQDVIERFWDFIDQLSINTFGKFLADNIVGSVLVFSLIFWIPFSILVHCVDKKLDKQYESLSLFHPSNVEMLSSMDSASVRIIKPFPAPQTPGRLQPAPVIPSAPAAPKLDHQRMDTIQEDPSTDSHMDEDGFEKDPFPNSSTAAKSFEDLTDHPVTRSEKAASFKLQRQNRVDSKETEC

inhibition, inactive:
N[C@@H](Cc1ccccc1)C(=O)N1CCC[C@@H]1C(=O)N1CCC2CCN(S(=O)(=O)c3ccccc3)CC21 (some centres undefined) -3.15%
Cc1cc(C(=O)NN=C/C=C/c2ccco2)n[nH]1 -5.03%
Cc1ccc(CN2CCCCC(NC(=O)C3CCCCC3)C2=O)cc1 (centres undefined) 1.84%
C(=C\c1ccccc1)/CSc1nnc(-c2cccnc2)n1Cc1ccco1 -2.99%
O=C(Nc1cccc(Cl)c1)OC1CC2CC1[C@H]1CCCCN1[C@H]2Cc1ccccc1 (some centres undefined) -2.76%
COc1ccc(C(=O)OCC(=O)NC(=O)CCSc2ccccc2)cc1 0.55%
CCOc1ccc(-n2c(SCC(=O)Nc3cc(C)c(NC(=O)c4ccccc4)cc3OC)nnc2-c2cccc(Cl)c2)cc1 6.75%
O=C(CSc1nc2ccccc2n1Cc1ccccc1)NNC(=S)Nc1ccccc1 5.43%
CC[C@@H](CCC(=O)N(c1ccccc1)c1ccccc1)C1CC1 -3.63%
O=C(COC(=O)c1ccc2c(c1)OCCO2)NCc1ccccc1Cl -2.66%
CN(C(=O)c1cccc(NC(=O)Cc2cccc(NC(=O)C3CCCN(C(=O)C4CC4)C3)c2)c1)C1CCC1 (centres undefined) -2.72%
CCC(=O)c1c(CC)c2n3c1=CC[C@H]3CC(Br)C=2 (some centres undefined) -4.68%
CC(=O)Nc1ccc(C(=O)CSc2nnc(Cc3ccccc3)o2)cc1 2.43%
Cn1c(Nc2ccccc2)cc(=O)n(C)c1=O -0.84%
O=C1Nc2ccccc2OC1CC(=O)N1CCCCCCC1 (centres undefined) -1.23%
CCCC[C@H]1C2CC(OC(=O)NCc3ccccc3)C(C2)[C@H]2CCCCN21 (some centres undefined) -10.2%
CCN(CC)C(=O)CC[C@@H]1CC[C@]2(CCCN(S(=O)(=O)C3CCCCC3)C2)O1 -0.83%
CN(C)Cc1cn(-c2ccc(-c3noc4c3C(=O)N(CC(=O)N3CCOCC3)CC4)cc2)nn1 -1.12%
C[C@H]1CN(c2ccc(Br)cc2)C(=O)[C@@H]1CC(=O)Nc1ccc(Br)cc1 -0.38%
C=CC[C@@H](CC(=O)N[C@H](CO)Cc1ccccc1)C(=O)N[C@@H](COC(=O)[C@@H](CC=C)Cc1ccc(F)cc1)Cc1c[nH]c2ccccc12 -0.68%
CCCCCCN1C[C@@H](O)[C@H](n2cc(COC(=O)c3ccccc3)nn2)C[C@@H]1c1ccc(Cl)cc1 -1.65%
O=C(NCc1cccs1)C1CCN(S(=O)(=O)c2ccccc2[N+](=O)[O-])CC1 1.09%
CN(NS(=O)(=O)c1cccs1)c1ncc(C(F)(F)F)cc1Cl -1.66%
C=C(C)C1CC23C(=O)C4(C(=O)c5ccccc5)C[C@@]5(C)CCC(CC2C1(C)C)(C4=O)C35OC (some centres undefined) -2.35%
Cc1nc2ccc(C(=O)N3CCN(C(=O)C(C)(C)C)CC3)cc2n1C1CCCC1 3.54%
Cc1cc(C)n2ncc(C(=O)Nc3ccc4c(c3)OCCO4)c2n1 -3.48%
CC(C)CNC(=O)OCc1cn(Cc2ccc(F)cc2)nn1 3.83%
Cc1cccc([C@@H]2[C@@H]3C(=O)N(Cc4ccccc4)C(=O)[C@@H]3[C@]3(Cc4ccc(Cl)cc4)C(=O)N(c4cccc(Cl)c4)C(=O)N23)c1 1.28%
Cc1ccc([C@H]2C[C@H](O)[C@@H](n3cc(COC(=O)c4ccccc4)nn3)CN2C(=O)C2CCCCC2)cc1 -1.37%
CCCn1nc(C(=O)NNC(=O)CCOc2ccccc2OCC)c2ccccc2c1=O -0.01%
Cc1cc(NC(=O)c2ccccc2C)no1 -1.75%
CN(C)c1ccc(NC(=S)N(CCc2ccccc2)C2CC(=O)N(c3c(Cl)cccc3Cl)C2=O)cc1 (centres undefined) 2.09%
CC(=O)c1cc(-c2ccc3ccccc3c2)c(=O)n2c1CCC2 -8.84%
O=C(CSc1nnc(SCc2ccc(Cl)cc2)s1)N/N=C/c1ccccc1Cl 0.99%
O=C(CCl)NC1CCCCN(Cc2cccc(C(F)(F)F)c2)C1=O (centres undefined) -6.37%
COc1ccc(CCNc2cc(N3CCN(C(=O)c4ccccc4OC)CC3)ccc2[N+](=O)[O-])cc1OC -5.46%
Cc1cc(NC(=O)CSCC(=O)NC(C)c2ccccc2)no1 (centres undefined) -2.03%
Cc1ccccc1CS(=O)(=O)Cc1ccc(C(=O)Nc2ccc(Cl)cc2)o1 -7.43%
CCOC(=O)c1ccc(CS(=O)c2ccc(Cl)cc2)o1 (centres undefined) -2.74%
O=C(CSc1nc2ccccc2o1)N/N=C/c1ccccc1C(=O)O -4.58%
O=C(Nc1cc(F)cc(F)c1)OC1CCC12CCC(c1ccccc1)CC2 (centres undefined) 3.79%
CC(=O)N1CCc2cc(S(=O)(=O)NCCC(=O)N3CCCC3)ccc21 -3.27%
COC(=O)[C@]12C[C@H](CC(=O)NCc3ccccc3)C(=O)N(Cc3ccccc3)C1=C[C@H](COCc1ccccc1)O[C@@H]2C 1.65%
COc1ccc(NS(=O)(=O)c2ccc(C)c(C(=O)NCC(c3cccs3)N3CCOCC3)c2)cc1 (centres undefined) -1.97%
O=C(CSc1nnc(-c2cccc(Cl)c2)n1Cc1ccco1)Nc1ccc(OCc2ccccc2)cc1 4%
COc1ccc(Cn2cc(CN3[C@@H](CC(C)C)COc4cc(Br)ccc4S3(=O)=O)nn2)cc1 1.7%
CCCCCCCCNS(=O)(=O)/C=C/c1cc(C)ccc1CNC(=O)OC(C)(C)C -2.49%
O=C(CSc1nnc(COc2ccccc2)n1-c1ccc(Cl)cc1)Nc1ccc2c(c1)OCO2 1.36%
C=CCN1C(=O)[C@H](CC(=O)N2CCN(C(=O)OCC)CC2)[C@@]2(C(=O)OCC)CCCC=C12 -4.33%
N#CCCN(C(=O)COC(=O)C1CCN(c2ccc(C(F)(F)F)cn2)CC1)c1ccc(F)cc1 -2.71%
CCC(C)[C@@H](C(=O)OC)N(CCc1cn(Cc2ccccc2)nn1)S(=O)(=O)c1ccccc1Br (some centres undefined) 6.37%
COC(=O)c1ccccc1Sc1c(/C=N/OCc2ccc(Cl)cc2)c(C(F)(F)F)nn1C -4.94%
CN(Cc1ccc(F)cc1)C(=O)COc1ccc2ccccc2c1 -3.83%
O=C1CC(c2ccc3c(c2)OCO3)N=C2N(CC3CC3)C/C(=C/c3ccccc3)N12 (centres undefined) -2.87%
CC(=O)NC(Cc1ccccc1)C(=O)NC1CCN(c2ncccc2[N+](=O)[O-])CC1 (centres undefined) -2.81%
CN(C)[C@H]1CCN(c2cccc3c2S(=O)(=O)N2CC[C@H](C2)O3)C1 -2.38%
N/C(Cc1ccc([N+](=O)[O-])cc1)=N\OC(=O)C1CCCCC1 -3.25%
Cn1nc(C(F)(F)F)c2cc(C(=O)N3CCOCC3)sc21 -1.03%
Cc1ccccc1NC(=O)C1CCN(c2ncccn2)CC1 -12.7%
COc1ccc(-n2c(SCC(=O)Nc3ccccc3-c3ccccc3)nnc2-c2cccnc2)cc1 -1.39%
O=C(CSc1nnc(-c2cccs2)n1Cc1ccco1)c1ccc2c(c1)OCO2 1.24%
C[C@]12c3[nH]c4ccc(Cl)cc4c3CCN1C(=O)[C@@H](CC(=O)NCCCn1ccnc1)C[C@@H]2C(=O)N1CCOCC1 4.49%
CN1C(=O)C(CC(=O)Nc2ccccc2)S/C1=N/c1nccs1 (centres undefined) -3.53%
C#CCN(C[C@@H]1[C@@H](OC(=O)NC2CC2)[C@@H](OC(=O)NC2CC2)Cn2c(=O)ccc(=O)n21)S(=O)(=O)c1ccc(C)cc1 -1.79%
CCOc1ccc(-c2n[nH]c(=S)n2/N=C/c2cc3c(cc2[N+](=O)[O-])OCO3)cc1 -4.26%
COc1ccc(CN(C(=O)c2cccs2)c2nccs2)cc1OC 0.3%

inhibition, active:
CCCn1nc(C(=O)NNC(=O)CSCC(=O)Nc2cc(C)on2)c2ccccc2c1=O 11.3%
Cc1ccc(/C=N/NC(=O)CSc2nc3ccccc3o2)cc1 10.3%
CCn1c(Cc2cccs2)nnc1SCC(=O)c1ccc(C)cc1 9.16%
COc1ccc(C(=O)Nc2ccc(C3(C#N)CCCC3)cc2)cc1OC 8.73%
Cc1ccc(S(=O)(=O)NCCSc2ccccc2)cc1[N+](=O)[O-] 10.7%
CCc1cccc(NC(=O)COC(=O)C2CCN(c3ccc(C(F)(F)F)cn3)CC2)c1 8.96%
Cc1ccc(-n2c(COc3ccccc3)nnc2SCC(=O)Nc2ccc3c(c2)OCCO3)cc1 10.3%
Cc1ccc(OCCOCCOc2ccc(Br)cc2/C=N\NC(=O)c2ccncc2)cc1 10%
CC1(Cc2cccc(C#N)c2)C(=O)Nc2ccc(-c3cccc(C(F)(F)F)c3)cc21 (centres undefined) 11.2%
C=CC[C@H](CC(=O)N(CCO)Cc1ccccc1)C(=O)N[C@@H](COC(=O)[C@@H](CC=C)Cc1ccc(F)cc1)Cc1ccccc1 13.2%
CCOc1c(Br)cc(/C=C2\C(=O)N(CCC#N)N=C2C)cc1OC 8.65%
O=C1/C(=C\c2ccsc2)NC(=S)N1c1ccccc1 9.7%
CC[C@@]12C(=O)N(c3ccccc3)C(=O)N1[C@H](c1ccc(Br)cc1)[C@@H]1C(=O)N(C(C)(C)C)C(=O)[C@@H]12 8.73%
CCN1C(=O)C(CC(=O)Nc2cc(C)ccc2C)SC1=Nc1ccc(S(N)(=O)=O)cc1 (centres undefined) 9.07%
O=C(C[C@H]1C(=O)N(c2ccc(F)c(F)c2)C[C@@H]1Cc1ccccc1)Nc1ccccc1 9.24%
N#Cc1nc(Cc2cccc3ccccc23)oc1NCc1ccc2c(c1)OCO2 9.51%
CS(=O)(=O)Nc1cccc(C2=NN(S(=O)(=O)c3ccccc3)C(c3cccs3)C2)c1 (centres undefined) 8.71%
COc1ccc(Cl)cc1NC(=O)COC(=O)C(CC(C)C)N1C(=O)C2CC=CCC2C1=O (centres undefined) 18.9%
